“And” between values parts separate entries of the source, which are not always exact repeats. Identical values can stand only once. Among all 5,500 compounds or so, about 2,000 (36%) were called active. About 18% were inconclusive and are not listed. Cut-off read from the data, not from the text of the source: active = normalized growth mostly below about 0.91 (no sharp cut-off); inconclusive = no clear call, values can overlap the other calls; inactive = mostly above about 0.92. Some of the results follow.
Test: chemical genetic growth profiling, strain panel (AID 1159580);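 note: tested at 20 µM; growth read once vehicle control cultures reached saturation at 30 °C; 1 = growth at the plate median or of vehicle wells; lower values mean less growth of the strain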
Details: S. cerevisiae deletion strains, growth OD

Measured: normalized growth

C[C@@H]1CC2C3CCC4=CC(=O)C=C[C@]4(C)[C@@]3(F)[C@@H](O)C[C@]2(C)[C@@]1(O)C(=O)COP(=O)(O)O (stereo partly drawn)
inactive: locus YAL021C, strain ccr4, stronger effect = lower value 0.961 | locus YAL026C, strain drs2, stronger effect = lower value 0.985 | locus YAL030W, strain snc1, stronger effect = lower value 0.996 | locus YBL061C, strain skt5, stronger effect = lower value 0.978 | locus YBR009C, strain hhf1, stronger effect = lower value 0.976 | locus YBR021W, strain FUR4, stronger effect = lower value 1.02 | locus YBR023C, strain chs3, stronger effect = lower value 0.981 | locus YBR171W, strain sec66, stronger effect = lower value 0.944 | locus YBR229C, strain ROT2, stronger effect = lower value 1 | locus YBR231C, strain swc5, stronger effect = lower value 0.955 | locus YBR279W, strain paf1, stronger effect = lower value 0.989 | locus YCL011C, strain gbp2, stronger effect = lower value 0.997 | locus YCL016C, strain dcc1, stronger effect = lower value 1.02 | locus YCL029C, strain bik1, stronger effect = lower value 1.01 | locus YCL061C, strain MRC1, stronger effect = lower value 0.971 | locus YCL069W, strain vba3, stronger effect = lower value 0.996 | locus YCR088W, strain abp1, stronger effect = lower value 0.975 | locus YDL005C, strain med2, stronger effect = lower value 0.987 | locus YDL035C, strain GPR1, stronger effect = lower value 1.03 | locus YDL040C, strain nat1, stronger effect = lower value 0.964 | locus YDL074C, strain BRE1, stronger effect = lower value 1.02 | locus YDL101C, strain DUN1, stronger effect = lower value 1.01 | locus YDL134C, strain PPH21, stronger effect = lower value 1.02 | locus YDL185W, strain tfp1, stronger effect = lower value 1 | locus YDL192W, strain arf1, stronger effect = lower value 1.01 | locus YDR001C, strain nth1, stronger effect = lower value 0.94 | locus YDR069C, strain doa4, stronger effect = lower value 0.942 | locus YDR101C, strain arx1, stronger effect = lower value 0.996 | locus YDR137W, strain rgp1, stronger effect = lower value 0.97 | locus YDR159W, strain sac3, stronger effect = lower value 0.961 | locus YDR162C, strain NBP2, stronger effect = lower value 1.02 | locus YDR195W, strain ref2 0.936 | locus YDR297W, strain sur2, stronger effect = lower value 0.979 | locus YDR318W, strain mcm21, stronger effect = lower value 0.992 | locus YDR334W, strain swr1, stronger effect = lower value 0.943 | locus YDR335W, strain msn5, stronger effect = lower value 0.949 | locus YDR388W, stronger effect = lower value 1 | locus YDR392W, strain spt3, stronger effect = lower value 1.06 | locus YDR502C, strain sam2, stronger effect = lower value 1.01 | locus YEL003W, strain gim4, stronger effect = lower value 0.98 | locus YEL037C, strain rad23, stronger effect = lower value 0.978 | locus YEL061C, strain CIN8 (second series), stronger effect = lower value 0.961 | locus YEL061C, strain CIN8, stronger effect = lower value 1.01 | locus YER015W, strain faa2, stronger effect = lower value 0.98 | locus YER016W, strain bim1, stronger effect = lower value 1.02 | locus YER110C, stronger effect = lower value 1.01 | locus YER111C, strain swi4, stronger effect = lower value 0.98 | locus YER155C, strain BEM2 (second series), stronger effect = lower value 0.972 | locus YER155C, strain BEM2, stronger effect = lower value 1.01 | locus YER167W, strain BCK2, stronger effect = lower value 1.01 | locus YFR010W, strain ubp6, stronger effect = lower value 0.936 | locus YGL078C, strain dbp3, stronger effect = lower value 1.01 | locus YGL086W, strain mad1, stronger effect = lower value 1.02 | locus YGL167C, strain pmr1, stronger effect = lower value 0.954 | locus YGL173C, strain kem1, stronger effect = lower value 1 | locus YGL227W, strain vid30, stronger effect = lower value 0.972 | locus YGL240W, strain doc1, stronger effect = lower value 0.957 | locus YGL248W, strain PDE1, stronger effect = lower value 0.998 | locus YGL253W, strain hxk2, stronger effect = lower value 0.99 | locus YGR135W, strain pre9, stronger effect = lower value 1 | locus YGR229C, strain SMI1, stronger effect = lower value 1.01 | locus YGR252W, strain gcn5, stronger effect = lower value 0.929 | locus YHR013C, strain ard1, stronger effect = lower value 1 | locus YHR027C, strain rpn1, stronger effect = lower value 0.982 | locus YHR030C, strain SLT2, stronger effect = lower value 1.01 and 0.995 | locus YHR079C, strain IRE1 (second series), stronger effect = lower value 0.992 | locus YHR079C, strain IRE1, stronger effect = lower value 1 | locus YHR094C, strain hxt1, stronger effect = lower value 1 | locus YHR129C, strain ARP1, stronger effect = lower value 1.01 | locus YHR142W, strain chs7, stronger effect = lower value 0.976 | locus YHR200W, strain rpn10, stronger effect = lower value 1 | locus YIL066C, strain RNR3, stronger effect = lower value 1.03 | locus YIL073C, strain SPO22, stronger effect = lower value 1.02 | locus YIL125W, strain kgd1, stronger effect = lower value 0.994 | locus YIR030C, strain dcg1, stronger effect = lower value 1.01 | locus YJL092W, strain hpr5, stronger effect = lower value 0.987 | locus YJL095W, strain BCK1 (second series), stronger effect = lower value 0.982 | locus YJL095W, strain BCK1, stronger effect = lower value 1.01 and 0.997 | locus YJL115W, strain asf1, stronger effect = lower value 0.959 | locus YJL129C, strain trk1, stronger effect = lower value 0.942 | locus YJL134W, strain LCB3, stronger effect = lower value 1.01 | locus YJL154C, strain vps35, stronger effect = lower value 0.952 | locus YJL164C, strain tpk1, stronger effect = lower value 1.02 | locus YJL166W, strain qcr8, stronger effect = lower value 0.917 | locus YJL168C, strain set2, stronger effect = lower value 0.992 | locus YJL187C, strain SWE1 (second series), stronger effect = lower value 1.01 | locus YJL187C, strain SWE1, stronger effect = lower value 0.988 | locus YJR043C, strain POL32, stronger effect = lower value 1.02

— PubChem BioAssay AID1159580 (chemical genetic matrix, 2015)
